Assay outcomes: PubChem BioAssay, Johns Hopkins Ion Channel Center
The list is not random: actives were taken first. Their share in the collection is about 1.6%.
KCNQ2 block: blocks the rat KCNQ2 potassium channel | O88943 | CHO-K1 KCNQ2, FluxOR thallium flux, 20 min; stronger effect = lower value | B-score at 10 µM | 310,000 tested, 1.1% active;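 active = fluorescence ratio B-score at most minus 3 library SDs, with starting brightness B-score within 2 library SDs, cut at about -5.5 in these data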
KCNQ2 pot: enhances the rat KCNQ2 potassium channel. 310,000 tested, 0.54% active. B-score at 10 µM. CHO-K1 KCNQ2, FluxOR thallium flux fluorescence; stronger effect = higher value;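 active = fluorescence ratio B-score at least 3 SD of library B-scores, with initial fluorescence B-score within 3 of them, cut at about 5.3 in these data; same plate scores as AID 2156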;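 note: B-score of peak minus minimum over baseline fluorescence ratio after K+ and Tl+ stimulus; positive B-score means potentiation of KCNQ2 with more thallium influx and brighter signal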
KCNQ2 inh conf: rat KCNQ2 channel inhibition, confirmatory screen | shares compounds with KCNQ2 block | KCNQ2-expressing cells, thallium flux; stronger effect = lower value | activity change, negative = inhibition, % at 10 µM | 1,000 tested, 57% active;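 note: 0% = vehicle wells and values are ratio percent relative to vehicle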
KCNQ1 spec: KCNQ2 inhibitor that also affects human KCNQ1 channel; KCNQ1-expressing cells, FluxOR thallium flux fluorescence; stronger effect = lower value; AID 493026; shares compounds with KCNQ2 block; 1,000 tested, 15% active; activity change, negative = inhibition, % at 10 µM;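 active = activity change at least 3 SD of negative controls below their mean in both duplicate wells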;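 note: CHO cells stably transfected with KCNQ1 and depolarized by potassium stimulus; peak minus minimum fluorescence over baseline after thallium addition; 0% = vehicle negative control and -100% = blank without thallium stimulus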
Target sequence (P51787 whole entry, looked up): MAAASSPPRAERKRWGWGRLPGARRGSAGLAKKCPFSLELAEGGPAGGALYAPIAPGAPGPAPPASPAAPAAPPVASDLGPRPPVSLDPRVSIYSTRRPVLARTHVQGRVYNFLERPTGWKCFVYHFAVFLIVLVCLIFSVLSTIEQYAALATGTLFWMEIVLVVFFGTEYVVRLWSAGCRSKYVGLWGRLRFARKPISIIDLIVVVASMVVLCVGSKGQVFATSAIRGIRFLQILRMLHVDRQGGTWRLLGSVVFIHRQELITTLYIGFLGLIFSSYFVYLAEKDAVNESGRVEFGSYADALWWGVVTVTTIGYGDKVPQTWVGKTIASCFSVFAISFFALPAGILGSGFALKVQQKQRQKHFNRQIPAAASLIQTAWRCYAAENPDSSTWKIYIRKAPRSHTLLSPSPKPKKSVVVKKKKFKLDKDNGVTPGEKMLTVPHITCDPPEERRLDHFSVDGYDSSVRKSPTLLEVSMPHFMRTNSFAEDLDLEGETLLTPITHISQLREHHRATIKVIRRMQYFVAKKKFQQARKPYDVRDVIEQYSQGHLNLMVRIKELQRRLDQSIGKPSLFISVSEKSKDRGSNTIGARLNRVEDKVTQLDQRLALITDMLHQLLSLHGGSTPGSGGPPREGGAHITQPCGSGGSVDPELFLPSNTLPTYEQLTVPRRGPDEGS
CHO parental ctr: KCNQ2 inhibitor counter-screen hit in parental CHO cells; shares compounds with KCNQ2 block; AID 493029; activity change, % at 10 µM; thallium flux counter-screen; stronger effect = lower value; 1,000 tested, 14% active;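 note: 0% = vehicle negative controls with stimulus buffer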
KCNQ2 patch conf: rat KCNQ2 inhibition confirmed by electrophysiology. AID 588531. calls only at 10 µM. shares compounds with KCNQ2 block. 550 tested, 49% active. KCNQ2-expressing cells, automated patch clamp current
* marks the source's active call; other numbers are inactive results; i = inactive; · = no result shown; + = active, no number. Unless noted, the rule behind the calls is not given here.

SMILES | KCNQ2 block | KCNQ2 pot | KCNQ2 inh conf | KCNQ1 spec | CHO parental ctr | others
COc1cc2c(cc1OC)C(C)N(C(=O)c1cc3c(s1)-c1c(C)cccc1OC3)CC2 (configuration not stated) | -6.7* | -6.7 | -36%* | i | i | KCNQ2 patch conf=+
COc1ccc(C2NC3=C(CCC3)C3(C#N)C4(N=C(N)C23C#N)OCCO4)cc1 (configuration not stated) | i | · | · | · | ·
Cc1ccc(C(=O)NCc2nnc(SCC(=O)NC(C)c3ccccc3)n2C)cc1 (configuration not stated) | i | 1.2 | · | · | ·
O=C(CSc1nnc(-c2ccco2)n1Cc1ccccc1)OC1CCCCC1 | -9.4* | -9.4 | -34%* | i | i | KCNQ2 patch conf=+
CC(=O)Nc1c(-c2ccccc2)nc2ccc(Cl)cn12 | i | · | · | · | ·
Cc1ccccc1OCC(=O)Nc1cc(Cl)ccc1Oc1ccccc1 | -7.4* | -7.4 | -26%* | i | i | KCNQ2 patch conf=i
N#Cc1ccc(-c2nc3cc(Cl)ccc3c(=O)n2O)cc1 | i | 4.7 | · | · | ·
COc1ccc(-c2cc(C(=O)NCC(c3ccccc3)N(C)C)c3ccccc3n2)cc1OC (configuration not stated) | i | · | · | · | ·
COc1cc(OC)cc(C(=O)N[C@H](C(=O)NCc2cccs2)C(C)C)c1 | i | · | · | · | ·
Cn1c(=O)c(C(=O)NCc2ccccc2Cl)c(O)c2ccccc21 | i | · | · | · | ·
c1ccc(-c2oc3ncnc(NCCCn4ccnc4)c3c2-c2ccccc2)cc1 | i | · | · | · | ·
COc1nc(SC)nc(Cl)c1Cc1ccc(OC(C)C)cc1 | i | · | · | · | ·
CCN(C)Cc1c(C(=O)N2CCc3ccccc3C2)nc2ccc(Cl)cn12 | i | · | · | · | ·
COc1ccc(-c2oc3c4c(cc(OC)c3c(=O)c2CC=C(C)C)OC(C)(C)C=C4)c(OC)c1 | -9* | -9 | i | i | i
CC(=O)N1CCc2c(sc3c2c(=O)n(Cc2ccccc2)c(=O)n3CC(=O)NCC2CCCO2)C1 (configuration not stated) | i | · | · | · | ·
CCOC(=O)C(C)Sc1nc(C2CC2)cc(C(F)(F)F)c1C#N (configuration not stated) | -6.9* | -6.9 | i | i | i
COc1cccc(-c2nc(-c3ccccc3)c(-c3ccccc3)[nH]2)c1OCC(=O)O | i | · | · | · | ·
CC(=O)Oc1c(Cl)cc(N(C(C)=O)S(=O)(=O)c2ccccc2)c2ccccc12 | i | · | · | · | ·
COc1cccc(N2CCN(C(=O)c3cccn4c(=O)c5c(C)c(C)sc5nc34)CC2)c1 | i | · | · | · | ·
COc1cc(C(=O)NC(C)Cc2ccccn2)ccc1OC1CCN(C(C)=O)CC1 (configuration not stated) | i | · | · | · | ·
CCn1c(COc2cccc3ccccc23)nnc1SCC(=O)OC1CCCCC1 | -8.6* | -8.6 | i | i | i
COc1ccc2nc(SCC(=O)NCc3ccc(S(N)(=O)=O)cc3)[nH]c2c1 | i | 1.2 | · | · | ·
CN1/C(=C\C(=O)Nc2ccc(Cl)cc2)C(C)(C)c2ccccc21 | -8.1* | -8.1 | -27%* | i | i | KCNQ2 patch conf=i
CC1CCCCC1NC(=O)CCNS(=O)(=O)c1ccc(Cl)cc1 (configuration not stated) | i | 1.1 | · | · | ·
COc1ccc(CCC(=O)NCC(=O)OCc2ccccc2)cc1 | i | · | · | · | ·
SMILES | KCNQ2 block | KCNQ2 pot | KCNQ2 inh conf | KCNQ1 spec | CHO parental ctr | others
Cn1c(C(=O)N2CCc3ccccc3C2)cc2oc3ccccc3c21 | -11* | -11 | -16%* | i | i | KCNQ2 patch conf=+
Cc1cc(CN(C)C)c(O)c(C2(C)CCCCC2)c1 | -9.1* | -9.1 | i | i | i
CC1(C)Cc2c(sc3[nH]c(=O)n(CC(=O)NCC4CCCO4)c(=O)c23)CO1 (configuration not stated) | i | · | · | · | ·
O=c1c2ccccc2[nH]c(=S)n1Cc1ccccc1 | i | 0.43 | · | · | ·
CC(C)=CC(=O)OCC(=O)NC1CCCc2ccccc21 (configuration not stated) | -6.7* | -6.7 | i | i | i
CCc1ccc(-c2nc(NC(=S)NC(=O)c3cccs3)sc2C)cc1 | i | 1.7 | · | · | ·
CCn1c(CNc2cccc(Cl)c2)nnc1SCC(=O)OC1CCCCC1 | i | · | · | · | ·
CCCn1c(=O)c(C(=O)NCCc2ccc(OC)cc2)c(O)c2ccccc21 | -8.2* | -8.2 | i | i | i
Cc1cccnc1Nc1nc(-c2ccc(O)cc2)cs1 | i | · | · | · | ·
O=C(CSC1=NCCS1)NC(c1ccccc1)c1ccccc1 | -8.2* | -8.2 | -42%* | -34%* | -32%* | KCNQ2 patch conf=+
O=C(NCC1CCCO1)C(=O)N/N=C/c1cccc(Cl)c1 (configuration not stated) | i | · | · | · | ·
CC[C@H](C)[C@@H](CNC)NC[C@@H](Cc1ccc(O)cc1)NCC(C)(C)C | i | 0.03 | · | · | ·
COc1cccc(CN2CC(C(=O)N3CCOCC3)CCC2=O)c1 (configuration not stated) | i | · | · | · | ·
C=CCn1c(NCc2cc(C)ccc2O)nc2ccccc21 | -7.1* | -7.1 | -16%* | i | i | KCNQ2 patch conf=+
COc1ccc(NC(C)=O)cc1NC(=O)c1ccc2ccccc2c1 | i | · | · | · | ·
Brc1cccc(CNc2nc3ccccc3n2CCN2CCCCC2)c1 | i | · | · | · | ·
OC(CNCc1ccc(Cl)cc1)(c1ccccc1)c1ccc(F)cc1 (configuration not stated) | -7.2* | -7.2 | -33%* | -34%* | -32%* | KCNQ2 patch conf=i
COc1cc2c(cc1NC(=O)COC(=O)C(CCSC)NC(=O)c1ccccc1Cl)oc1ccccc12 (configuration not stated) | i | · | · | · | ·
CCOC(=O)C1(CCc2ccccc2)CCN(Cc2ccn[nH]2)CC1 | i | · | · | · | ·
Oc1ccccc1CNc1cccc2cccnc12 | i | · | · | · | ·
COc1ccc(/C=N/n2c(N)nc(-c3ccccc3)c2-c2ccccc2)cc1 | -7* | -7 | i | i | i
Cc1ccccc1Cn1c(C(=O)OC(C)C)cc2c1ccn2C | i | · | · | · | ·
COc1ccc(/C=C/C(=O)c2ccccc2)cc1COc1ccc(F)cc1 | -6.6* | -6.6 | i | i | i
O=C(Nc1cccnc1)c1cc(-c2cccc(Br)c2)nc2ccccc12 | -6.7* | -6.7 | -28%* | i | i | KCNQ2 patch conf=i
COc1ccc(OC)c(N2CC(O)(c3ccccc3)[N+]3=C2SCCC3)c1 (configuration not stated) | i | · | · | · | ·
SMILES | KCNQ2 block | KCNQ2 pot | KCNQ2 inh conf | KCNQ1 spec | CHO parental ctr | others
O=C(c1ccncc1)N(c1ccc2oc3c(c2c1)CCCC3)S(=O)(=O)c1cccc([N+](=O)[O-])c1 | i | · | · | · | ·
Cc1ccccc1CNS(=O)(=O)c1c(C)[nH]c(C)c1C(=O)N1CCCCC1 | i | 0.17 | · | · | ·
c1ccc(CN(Cc2cccs2)C(c2cccs2)c2nnnn2C2CCCC2)cc1 (configuration not stated) | -8.2* | -8.2 | i | i | i
NC(=O)C1CCN(C(=O)c2ccc(OCC(=O)Nc3cccc(C(F)(F)F)c3)cc2)CC1 | i | · | · | · | ·
O=C(CCN1CCOCC1)c1ccccc1 | -9.9* | -9.9 | i | i | i
Cc1ccc(S(=O)(=O)NCCC(=O)N2CCCCCC2)cc1 | i | 0.07 | · | · | ·
Cc1cc(C)n(CC(=O)NC2CCCCC2C)c(=O)c1C#N (configuration not stated) | i | 1.4 | · | · | ·
Oc1c(Br)cc(/C=N/n2c(-c3ccccc3)n[nH]c2=S)c(Br)c1O | i | · | · | · | ·
Cc1ccc(S(=O)(=O)NCC(=O)Nc2cccc([N+](=O)[O-])c2)cc1 | i | 0.34 | · | · | ·
Cc1ccc2nc(-c3ccccc3)cc(C(=O)N(C)CC(=O)Nc3ccccc3Br)c2c1 | -8.1* | -8.1 | i | i | i
